Assay results published in PubChem BioAssay (Tox21).
“And” between values parts separate entries of the source, which are not always exact repeats. Identical values can stand only once. Inconclusive results are not listed. The source made the active and inactive calls. Calls come from the whole dose curve; as a rule, active = well fitted cell-killing curve with a large enough effect in the repeat runs; inconclusive = weak or mixed curves, or effect the other way; inactive = no such curve, though single readings can be large or run the other way.

Experiment: qHTS assay to identify small molecule antagonists of the thyroid receptor (TR) signaling pathway - cell viability counter screen (AID 743064); note: nearly all actives have a fitted effect of over 50% in size
Conditions: GH3.TRE-Luc viability, CellTiter-Fluor, 24 h; series mostly up to 70.3 µM; activity change, negative = cytotoxic: at the top concentration
Procedure, shortened: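 Same-well viability check: GH3.TRE-Luc cells stimulated with 1 nM T3 alongside test compound for 23.5 h, followed by CellTiter-Fluor fluorescence.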
% is set by controls: 0 for no effect and ±100 for the full control effect; potency is the fitted concentration of half-maximal effect.

Row | SMILES | activity change, negative = cytotoxic | Potency
1 | O=[N+]([O-])c1cc(Cl)c(Cl)cc1Cl | -4.63% (inactive) | 
2 | CC(C)(C)NCC(O)c1ccccc1Cl (stereo not given) | -0.29% (inactive) | 
3 | O=C([O-])c1ccccn1.O=C([O-])c1ccccn1.O=C([O-])c1ccccn1.[Cr+3] | 0.985% (inactive) | 
4 | CCSCc1ccccc1OC(=O)NC | -5.73% (inactive) | 
5 | C=CCOC(=O)C(C)(C)OC(=O)c1cc(-n2c(=O)cc(C(F)(F)F)n(C)c2=O)ccc1Cl | -0.883% (inactive) | 
6 | CC(O)CN1CCN(CC(=O)[O-])CCN(CC(=O)[O-])CCN(CC(=O)[O-])CC1.[Gd+3] (stereo not given) | 15.5% (inactive) | 
7 | CCCN(CCC)c1c([N+](=O)[O-])cc(C(C)C)cc1[N+](=O)[O-] |  | 61.1 µM (active)
8 | Nc1c(Br)cc(Br)c2c1C(=O)c1ccccc1C2=O | 1.13% [at 32.5 µM] (inactive) | 
9 | O=P(OCC(Br)CBr)(OCC(Br)CBr)OCC(Br)CBr (stereo not given) |  | 43.8 µM (active) and 51.7 µM (active)
10 | C=C(Cl)Cl | -0.0463% [at 95 µM] (inactive) | 
11 | SCc1ccccc1 | -11.2% [at 95 µM] (inactive) | 
12 | CCCC[N+]1(C)[C@@H]2CC(OC(=O)[C@H](CO)c3ccccc3)C[C@H]1[C@@H]1O[C@@H]12 (stereo not given in full) | -9.6% (inactive) | 
13 | CN1CC[C@]23c4c5ccc(O)c4O[C@H]2[C@@H](O)CC[C@H]3[C@H]1C5 | -0.384% (inactive) | 
14 | N#CC(C#N)=C(C#N)C#N | 2.65% [at 95 µM] (inactive) | 
15 | CCCC(C)(COC(N)=O)COC(=O)NC(C)C (stereo not given) |  | inactive
16 | C=CCOCC1CO1 (stereo not given) | 2.43% (inactive) | 
17 | COCc1cnc(C2=NC(C)(C(C)C)C(=O)N2)c(C(=O)O)c1 (stereo not given) | 4.32% (inactive) | 
18 | CN[C@@H](C)[C@H](O)c1ccccc1 | -9.32% (inactive) | 
19 | COc1cc(CC(C)N)c(OC)cc1Br (stereo not given) |  | 35.5 µM (active) and 23.7 µM (active)
20 | OCCSSCCO | -2.94% (inactive) | 
